Screening data (PubChem)
In the library only some 2.3% were active in any assay of this set; here they are far more common.
Mcl1-Noxa inh: Mcl-1/Noxa binding inhibitors, primary screen, biochemical, TR-FRET, 1536-well; TR-FRET Mcl-1/Noxa peptide binding, 2 h; inhibition, % at 21.7 µM; Induced myeloid leukemia cell differentiation protein Mcl-1 (Homo sapiens), Q07820; 220,000 tested, 1.5% active;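 active = compounds that cut the protein-peptide binding signal by more than 50% relative to plate controls in a single-dose test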;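 also: His-tagged Mcl-1 with rhodamine Noxa BH3 peptide and terbium anti-His antibody; 0% = Mcl-1 plus Noxa peptide wells and 100% = peptide-only wells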
GLD-1 TGE inh: GLD-1/TGE RNA complex disruptors, primary screen, biochemical, fluorescence polarization | purified GLD-1 + fluorescein TGE RNA | inhibition, % at 5.96 µM | 320,000 tested, 0.44% active | AID 2280, 2010;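 active = percent inhibition above a per-plate cutoff, the plate mean of test compounds plus 3 SD, cut at about 30% in these data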;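 also: 0% = DMSO wells with GLD-1 and probe and 100% = wells lacking GLD-1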
Bcl-xL primary: inhibitors of human Bcl-xL, primary screen, biochemical, fluorescence polarization, HTS; GST-Bcl-xL / FITC-Bim BH3 peptide fluorescence polarization; inhibition, % at 10.9 µM; AID 2129, 2009; 320,000 tested, 0.7% active; Bcl-2-like protein 1 (Homo sapiens), Q07817;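 active = inhibition above the mean of all tested compounds plus 3 SD, cutoff set per campaign, cut at about 30% in these data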;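 also: 0% = DMSO wells and 100% = unlabeled Bim-BH3 peptide competitor; inhibitors lower millipolarization by displacing the labeled peptide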
Target sequence (Q07817 whole entry, looked up): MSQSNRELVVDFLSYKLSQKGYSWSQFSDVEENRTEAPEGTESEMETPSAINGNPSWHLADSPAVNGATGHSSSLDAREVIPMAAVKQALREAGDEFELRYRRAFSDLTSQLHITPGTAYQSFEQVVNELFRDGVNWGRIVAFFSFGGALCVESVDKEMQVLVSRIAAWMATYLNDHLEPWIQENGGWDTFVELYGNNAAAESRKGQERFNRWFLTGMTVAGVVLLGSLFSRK
Mcl-1 Bim block: inhibitors of Bim peptide binding to Mcl-1, primary screen, biochemical, bead-based flow cytometry, multiplex; Induced myeloid leukemia cell differentiation protein Mcl-1 (Homo sapiens), Q07820; 190,000 tested, 0.1% active; AID 1009, 2008; inhibition, % at 10 µM; Bim peptide-Mcl-1 binding; in the data active = inhibition above about 40%;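 also: 0% = no compound tracer wells and 100% = peptide blocker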
MCL1 BIM primary: inhibitors of MCL1 binding to BIM-BH3, primary screen, biochemical, fluorescence polarization. Induced myeloid leukemia cell differentiation protein Mcl-1 (Homo sapiens), Q07820. GST-MCL1 / FITC-Bim-BH3 fluorescence polarization. inhibition, % at 10.9 µM. 320,000 tested, 0.68% active. AID 2057, 2009;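 active = inhibition above the mean inhibition of all tested compounds plus 3 SD, set per campaign, cut at about 40% in these data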;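 also: 0% = DMSO wells and 100% = unlabeled Bim-BH3 peptide control; higher means more loss of mP so more displacement of Bim peptide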
Mcl1-Bid inh: Mcl-1/Bid binding inhibitors, primary screen, biochemical, TR-FRET, 1536-well | Induced myeloid leukemia cell differentiation protein Mcl-1 (Homo sapiens), Q07820 | TR-FRET Mcl-1/Bid-Dy647 peptide binding | inhibition, % at 21.7 µM | 220,000 tested, 0.97% active | AID 1021, 2008;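 active = compounds that cut the binding signal by more than half at the single screening dose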;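 also: His-tagged Mcl-1 with europium anti-His antibody binding Bid BH3 peptide; 0% = Mcl-1 plus peptide wells and 100% = peptide-only wells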
* hit, by the source's call; . = no result shown.

SMILES	Mcl1-Noxa inh	GLD-1 TGE inh	Bcl-xL primary	Mcl-1 Bim block	MCL1 BIM primary	Mcl1-Bid inh
CN1/C(=C\C=Nc2ccc3ccccc3c2)C(C)(C)c2ccccc21	10.7	-80.7	-6.0	-1.0	-5.3	-17.5
O=C(Nc1ccc(O)cc1)C1CC=CCC1 (stereo unspecified)	56.4*	-3.0	6.6	6.0	7.0	-59.1
COCC1CCCCN1C(=O)c1ccc2oc(CCCc3ccccc3)nc2c1 (stereo unspecified)	.	7.8	2.5	.	-1.8	.
[O-][n+]1ccccc1/C=C/c1ccccc1	.	1.4	2.8	.	7.3	.
Cc1cccc(NS(=O)(=O)c2nnc(NC(=O)CC(C)C)s2)c1	.	0.0	3.5	.	0.2	.
COc1ccc(OC)c(-c2nc(C(N)=O)c3[nH]c(=O)n(-c4ccc(F)cc4)c3n2)c1	66.6*	4.5	2.8	1.0	-2.1	65.7*
COCCN1C=C2C(=O)C(C)(OC(=O)CCC(=O)OC)C(=O)C=C2C=C1C1CC1 (stereo unspecified)	5.6	23.2	28.6	.	29.9	-117.2
O=C(Cn1cnc2cc([N+](=O)[O-])ccc2c1=O)Nc1cccc(S(=O)(=O)N2CCOCC2)c1	52.8*	6.8	-1.2	-2.0	9.2	-6.0
N#C/C(=C\c1cccnc1)C(=O)Nc1ccccc1	5.2	28.6	30.7*	-4.0	27.2	-9.4
CN1C(=O)C2(c3ccccc31)c1c(oc3ccccc3c1=O)C(=O)N2CCO (stereo unspecified)	-8.7	1.7	3.2	.	0.2	-7.6
CCCC1=C(C(=O)OCC)C(c2sccc2C)n2ncnc2N1 (stereo unspecified)	4.6	21.5	3.8	.	-2.4	1.3
COc1cc(/C=C2/NC(=O)N(c3cccc(Cl)c3)C2=O)ccc1O	59.0*	-4.8	-2.4	10.0	10.8	-0.7
CCCCC(C(=O)OCC)C(N)Cc1ccc(F)cc1 (stereo unspecified)	24.4	7.1	4.8	98.0*	13.8	1.5
COc1ccc(OCC(O)CNC(=O)Nc2cc(C)cc(C)c2)cc1 (stereo unspecified)	-3.3	1.1	7.5	.	2.1	-11.6
CSc1nc2c(c(=O)[nH]1)C(c1ccc(Cl)cc1)CC(=O)N2 (stereo unspecified)	21.1	6.6	-1.6	0.0	-6.7	10.8
COc1ccc2ccccc2c1C1CC(=O)N2CN(Cc3ccco3)CSC2=C1C#N (stereo unspecified)	36.2	4.7	-17.9	4.0	-12.3	-17.4
CC(C)(O)C(=O)N=Nc1c(O)[nH]c2ccccc12	-11.4	4.1	-1.4	-5.0	-1.6	4.7
CN(C)c1ccc(C(CNS(=O)(=O)c2ccc(F)cc2)c2c[nH]c3ccccc23)cc1 (stereo unspecified)	30.9	2.4	0.7	-2.0	1.2	-48.0
Cc1c2cnn(CC(=O)NCc3ccccn3)c(=O)c2c(C)n1Cc1ccccc1	.	6.1	-2.7	.	5.7	.
O=C(N/C=C/c1ccco1)OCc1ccccc1	3.5	0.1	-7.1	0.0	26.8	-38.6
c1ccc(-c2nc(-c3ccco3)n3ccccc23)cc1	25.0	20.7	65.3*	4.0	44.8*	-0.9
CN(CC(=O)Nc1ccc(F)cc1)CC(=O)NC1CCCCC1	.	2.7	-0.9	.	0.9	.
COc1ccc(C(=O)c2ccc(OC)c(Br)c2)cc1Br	-17.0	2.7	2.7	-2.0	-1.4	-16.3
COC(=O)CCC(=O)OC1(C)C(=O)C=C2C=C(C3CC3)N(c3cccc(C#N)c3)C=C2C1=O (stereo unspecified)	1.4	30.6	46.9*	.	42.6*	-66.3
Cc1cc(C(=O)N/N=C/c2cccc([N+](=O)[O-])c2O)n[nH]1	36.2	-2.5	4.8	-8.0	15.8	-79.6
Cc1cccc(C)c1NC(=O)CSc1nc(COc2ccccc2)nc2ccccc12	-0.1	0.2	1.3	10.0	28.0	58.6*
CCC(CC)C(=O)Oc1c(Sc2ccccc2[N+](=O)[O-])c(C)nn1C(C)(C)C	-6.8	-0.3	3.8	-3.0	7.0	91.2*
Cc1nc2ccccc2n1CSc1ccccc1	7.6	3.9	1.9	42.0*	3.6	-5.6
